Compound activity deposited in PubChem by National Center for Advancing Translational Sciences (NCATS).
Rows were chosen to be rich in hits. Some 7.2% of all compounds tested hit in one or more screens of this group.
FMDV inh – antivirals against foot and mouth disease virus; 1.2% of 410,000 active; Potency, µM (series often up to 57.9 µM), for inactives: top-dose activity change, negative = inhibition, usual class: inhibitors; FMDV antiviral cell-based qHTS; calls by dose curve; tested in HEK293T cells; further: read-out not given here; nearly all actives have a fitted effect of over 45% in size
Marburg entry inh – Marburg virus entry inhibition | Potency, µM (series often up to 37.8 µM), for the others: top-dose activity change, negative = inhibition, usual class: inhibitors | Marburg virus pseudotyped entry inhibition, cell reporter | AID 540276 | 1.8% of 300,000 active; calls by dose curve; tested in HEK293 cells
HCV inhibitor – HCV inhibition; Huh7.5.1 HCVcc-Cre infection, luciferase reporter, 44 h; Potency, µM (titrated, usually from 41.8 µM), inactives show top-dose activity change, negative = inhibition, hits mostly inhibitors; 3.4% of 340,000 active; AID 651820
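Infectious HCV cell culture screen: compound-treated cells (1,000/well, pre-plated 4 h) are infected with HCVcc-Cre at roughly 0.5 moi and grown 44 h. Infection is quantified by luciferase signal after 15 min substrate incubation at room temperature.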
Sm TGR block – S. mansoni TGR enzyme inhibition; AID 485364; Q962Y6; Potency, µM (top dose mostly 114 µM), without a hit: at the highest dose activity change, negative = inhibition, most hits filed as inhibitors; purified TGR, DTNB reduction, TNB absorbance 405 nm; 3% of 360,000 active; further: nearly all actives have a fitted effect of over 60% in size
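TGR 20 nM + NADPH 100 uM (dispensed conc.), cpd preinc 15 min RT; start with NADPH (500 uM addition) then DTNB (15 mM addition). Kinetic TNB absorbance, 405 nm filter. Four-parameter Hill fit across titration.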
Lassa entry inh – inhibitors of Lassa virus binding or cell entry | 1.2% of 300,000 active | Potency, µM (doses to about 37.9 µM), without a hit: at the highest dose activity change, negative = inhibition, usual class: inhibitors | Lassa virus pseudotype entry inhibition, cell reporter | AID 540256; calls by dose curve; tested in HEK293 cells; further: nearly all actives have a fitted effect of over 50% in size
RE007 growth inh – less growth of the S. pombe RE007 Vpr strain; Potency, µM (doses to about 92.2 µM), without a hit: at the top dose activity change, negative = less growth, usual class: inhibitors; 0.21% of 360,000 active; AID 651644; S. pombe RE007 Vpr strain, BacTiter-Glo ATP luminescence, 24 h; active means well fitted falling curve with a large enough effect; inconclusive means small, poorly fitted or top-dose-only effect; inactive means no such curve, though single readings can be large or run the other way; further: nearly all actives have a fitted effect of over 50% in size
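Fission yeast RE007 carrying one integrated HIV-1 vpr copy, seeded at OD 0.01 in PMG+AL medium with 23 nL pinned compound. Grown 24 h at 30 degrees; viability read by BacTiter-Glo luminescence after 5 min.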
Active calls of the source: *; ? = inconclusive; . = no result shown; [ ] = remark or other dose. Unless noted, the call rests on the fitted dose curve; in most records, active means well fitted curve in the direction sought with a large enough effect; inconclusive means small, poorly fitted or top-dose-only effect, or another doubt; inactive means no such curve, though single readings can be large; an effect the other way counts as inactive or inconclusive. On the % scale 0 is the no-effect control and ±100 the full control effect; potency means the concentration at half of the fitted maximal effect.

SMILES	FMDV inh	Marburg entry inh	HCV inhibitor	Sm TGR block	Lassa entry inh	RE007 growth inh
O=C(Nc1ccc(Cn2cccn2)cc1)c1ccc(COc2ccccc2Br)cc1	14µM*	-14%[46.1 µM]	13µM*	10%	?	-11%
O=S(=O)(Nc1cccc(-c2ccc(N3CCCC3)nn2)c1)c1ccccc1C(F)(F)F	38%	.	.	1%	17%[46.1 µM]	.
COc1cccc2cc(C(=O)Oc3ccccc3)c(=O)oc12	10%	.	7%	-16%	.	-13%
O=C1CC(N2CCN(c3ccccn3)CC2)C(=O)N1CC(c1ccccc1)c1ccccc1 (configuration not stated)	?	?	?	7.1µM*	?	44%
O=C(N/N=C/c1cc(Br)c(Br)o1)c1cccnc1	8%	-24%	6%	28µM*	-16%	-2%
CCOC(=O)C(=O)Nc1c(C(=O)Nc2cccc(F)c2)oc2ccccc12	0%	1%[46.1 µM]	.	2%	14%[46.1 µM]	.
c1ccc(-c2cn3c4c(sc3n2)CCCC4)cc1	-52%	1.1µM*	-8%	6%	?	25µM*
COc1ccc(/C=C2\SC(N)=NC2=O)cc1	53%	-26%	-8%	-3%	24%	-5%
CCOC(=O)c1cc(OC(=O)c2ccccc2C)n(-c2ccccc2)n1	-11%	?	.	5%	?	.
Cc1ccc(C(=O)Nc2ccc(Br)c(C(F)(F)F)c2)cc1	-15%	16µM*	11µM*	7%	?	?
CCOC(=O)c1c(-c2ccccc2)oc2cc(CN(C)C)c(O)c(CN(C)C)c12	6%	?	10µM*	.	?	9%
CC(C)(C)NC[C@@H](O)COc1cccc2c1CCCC2=O	-12%	.	4%	-2%	.	1%[18.4 µM]
Cc1c(C(=O)N2CCN(c3ccc(F)cc3)CC2)sc2nc(-c3ccccc3)cn12	12%	-24%	1%	-1%	12%	21%
O=C1c2oc3ccc(Cl)cc3c(=O)c2C(c2ccco2)N1CCN1CCOCC1 (configuration not stated)	-13%	.	-10%	35µM*	.	-8%
O=C(CSCC(=O)N1CCCCC1)Nc1nc(-c2ccc(Cl)s2)cs1	0%	.	-14%	-15%	.	-14%
O=C(O)c1cccc(-c2csc(C(O)(c3ccccc3)C(F)(F)F)n2)c1 (configuration not stated)	74%	.	.	.	.	9%
CCC1CCCCN1CCCNC(=O)C1CCN(Cc2nc(-c3ccc(Cl)cc3)oc2C)CC1 (configuration not stated)	-21%	.	1.4µM*	-1%	.	-16%
Brc1ccc(-c2csc(/N=C/N3CCCC3)n2)cc1	-22%	8.9µM*	11µM*	7%	?	?
Cc1ccc(-n2ncc(C(=O)N3CCN(c4cc(Cl)ccc4C)CC3)c2C2CCN(C(=O)OC(C)(C)C)CC2)cc1	-4%	.	.	30%	?	.
CCOC(=O)N1CCN(CC(=O)Nc2c(C(=O)OC)[nH]c3ccc(Cl)cc23)CC1	32µM*	?	?	-6%	?	5%
O=C(CSc1nnc(NC(=O)c2ccccc2F)s1)NCC1CCCO1 (configuration not stated)	0%	?	13%	-2%	-8%	-5%
CCCCn1c(C)c(C(=O)OCC)c2c(CN3CCCC3)c(O)ccc21	-28%	.	?	4%	.	-12%
O=c1c2ccccc2sn1-c1ccccc1F	0%	.	.	.	.	35µM*
O=C(c1cc(C(F)(F)F)cc(C(F)(F)F)c1)N1CCC[C@@]2(CCN(Cc3ccncc3)C2)C1	-6%	.	.	.	.	.
O=C(O)c1ccccc1Nc1ccc([N+](=O)[O-])cc1	46%	0.5µM*	-8%	0%	1.1µM*	-14%
SMILES	FMDV inh	Marburg entry inh	HCV inhibitor	Sm TGR block	Lassa entry inh	RE007 growth inh
Cc1ccc(NC(=O)c2ccc(NS(=O)(=O)c3cccc4cccnc34)cc2)cc1	15%	-22%[46.1 µM]	10µM*	4%	?	-13%
Cc1sc(C2C(C#N)=C(N)N(c3ccc(Cl)cc3)C3=C2C(=O)CCC3)cc1CN1CCOCC1 (configuration not stated)	-2%	.	.	-13%	?	.
COc1ccc(C2/C=C\CN(Cc3ccco3)CC(=O)N2Cc2ccc(F)cc2)cc1 (configuration not stated)	-20%	.	?	32µM*	.	-1%
Cc1ccccc1NC(=O)c1cc(S(=O)(=O)c2ccccc2)ccc1Cl	-16%	?	-28%	7%	?	-1%
CCN1CCN(c2ccc(NS(=O)(=O)c3c(C)nc4sccn4c3=O)cc2Cl)CC1	-10%	?	.	12%	-25%[46.1 µM]	.
COc1cc2nc(SCc3cccc(Cl)c3)n3nc(CCn4nc(C)cc4C)nc3c2cc1OC	-9%	5%[46.1 µM]	.	35%	7%[46.1 µM]	.
CCOC(=O)N1CCC2(CC1)C(C#N)=C(N)Oc1c2c(C)nn1-c1cccc(Cl)c1	-3%	10%	-15%	1.1µM*	0%	-3%
CCc1ccc(N2C(=O)CC(N3CCN(c4ccccn4)CC3)C2=O)cc1 (configuration not stated)	-17%	12%	15%	22µM*	1%	?
CCN(CC)C(=O)c1ccc2c(c1)C1C=CCC1C(C(=O)O)N2 (configuration not stated)	-27%	.	-17%	0.45µM*	.	.
CC(=O)c1ccc(S(=O)(=O)N2CCN(CCOc3ccc(Br)cc3)CC2)cc1	18µM*	.	?	-19%	.	?
CCOC(=O)c1c(C)[nH]c(C)c1C(=O)COC(=O)c1cccc(S(=O)(=O)N(CC)CC)c1	-10%	-2%	?	-4%	22µM*	-10%
Cc1oc(-c2ccc(Cl)cc2)nc1CS(=O)CC(=O)NCc1ccco1 (configuration not stated)	-1%	6%[46.1 µM]	-4%	?	-6%[46.1 µM]	-8%
